# Compound activity: PubChem, National Center for Advancing Translational Sciences (NCATS)
# Pf Dd2 inh: qHTS Primary assay for Inhibitors of Plasmodium falciparum Dd2 growth in vitro | P. falciparum Dd2 growth, SYBR Green, 72 h | actives 4.3% (n = 120,000) | Potency, µM (titrated, usually from 28.9 µM), hits mostly inhibitors | AID 1347417, 2020; active = well fitted inhibition curve with a large enough effect; note: nearly all actives have a fitted effect of over 65% in size
#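 Readout: SYBR Green fluorescence, 485 nm excitation, 535 nm emission, after ~16 h lysis at 37C. Before that, Dd2-infected red cells (2.5% hematocrit) grew 72 h with compound, 29 uM top final concentration.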
# A number is an active result; - = inactive; [ ] = dose if it differs, or a comment. Many of the other results were omitted from the sample, so hits are more common in it than they were.
SMILES,Pf Dd2 inh
COc1ccc(N2CCN(C(=O)c3oc4ccccc4c3NC(=O)c3ccccc3OC)CC2)cc1,-
C=CCc1ccccc1OCCN(C)Cc1ccc(S(C)(=O)=O)cc1,-
COCc1noc([C@@H]2CN(C(=O)CC3=CCCCC3)C[C@H]2CO)n1,-
CCn1cc(CN2C[C@@H](COC)[C@H](C(=O)N(C)C)C2)cn1,-
CCS(=O)(=O)Nc1ccc(C2(C(=O)Nc3cccc(F)c3C)CCCCC2)cc1,11µM
C[S+](=O)([O-])N1Cc2ccccc2CC2(CCCN2Cc2ccccc2)C1 (stereo not drawn),-
Cc1cc(C[C@@H]2COC[C@@H]2NC(=O)c2cnc(Nc3ccccc3)nc2)on1,-
COc1ccc(C(=O)N2CCCC(C(=O)NCc3ccccc3)CCNC(=O)CC2)cc1F (stereo not drawn),-
COc1ccc(CN[C@@H]2CCC[C@@H](C(=O)NCc3cc(C)on3)CC(=O)N(C)C2)cc1,-
COc1ccc(C(=O)N2CCC(Oc3ccc(-c4noc(-c5ccccc5)n4)cc3)C2)cn1 (stereo not drawn),-[5.79 µM]
COc1ccc(C(=O)N2CCCC(CO)CCNC(=O)CC2)cn1 (stereo not drawn),-
COCCOc1ccc(C(=O)N[C@@H]2CN(C(=O)Nc3cccc(OC)c3)CCC[C@H]2O)cc1,-
COCCC(=O)N1CCCCCCNC(=O)CC1c1ccccc1 (stereo not drawn),-
CC(C)COC(=O)/C(C#N)=C\c1ccc(-c2ccccc2Cl)o1,1.1µM
Cc1ccc(S(=O)(=O)N2CCCC(Cn3c(C)nc4cccnc43)C2)cc1F (stereo not drawn),-
COc1ccc(-c2noc(-c3cccn3CC(=O)NC3CCCC3)n2)cc1F,-
Cc1c(C(=O)OC2CCC(C)CC2)[nH]c2c1C(=O)CC(c1ccc(F)cc1)C2 (stereo not drawn),-
COc1cccc(Nc2ccc3c(n2)C(C)(C(=O)NC(C)C)CN(C)C3)c1 (stereo not drawn),2.51µM
O=C1Nc2ccccc2CC12CCN(Cc1ccccc1)CC2,3.5µM
Cc1cc(Oc2c(C(F)(F)F)oc3c(CN4CCC(C)CC4)c(O)ccc3c2=O)cc(C)c1Cl,0.45µM
COC(=O)C1=C(C)N=C2SC=C(CC(=O)NCc3ccccc3)N2C1c1ccccc1F (stereo not drawn),-
CN1c2cc(C(=O)Nc3ccc(C(F)(F)F)cc3)ccc2C(=O)N2CCCCCC21 (stereo not drawn),11.2µM
CCc1ccc(NC(=O)CC2C(=O)N(c3ccc(Cl)cc3)C(=O)N2C2CCCC2)cc1 (stereo not drawn),10µM
CCN1c2cc(C(=O)NCc3cccc(Cl)c3)ccc2C(=O)N2CCCCCC21 (stereo not drawn),-
CC1=C[C@@H](CO)[C@H](C(C)C)C[C@H]1Cc1nnc(-c2cccnc2)o1,-
SMILES,Pf Dd2 inh
Cc1cccc(Cl)c1NC(=O)CN1C(=O)NC2(CCC(C)CC2)C1=O (stereo not drawn),-
Cc1cccc(NC(=O)N2CCC(CN3CCC(C)CC3)CC2)c1C,-
Cc1ccc(C(C)C)c(OCC(=O)Nc2cccc(-c3nc4ncccc4o3)c2)c1,-
Fc1ccccc1-c1nnc([C@H]2CCN(Cc3cccc(Cl)c3)C2)o1,-
COc1ccc(C(=O)N[C@H]2CO[C@H]3[C@@H]2OC[C@H]3OCc2ccccc2)cc1,-
Cc1nc(-c2cn(C3CCCN(C(=O)c4ccccc4)C3)nn2)no1 (stereo not drawn),-
O=C(c1ccc(Cl)cc1)N1CC2(CCCN(Cc3ccccn3)C2)Cc2ccccc21 (stereo not drawn),-
CCn1cc(S(=O)(=O)N2CCCC(c3nnnn3-c3ccccc3)C2)cn1 (stereo not drawn),-
CCc1ccc(CNC(=O)C2CCCN(c3nnc(C)c4c(C)n(-c5ccccc5)nc34)C2)cc1 (stereo not drawn),-
O=C1NC(=NC2CCCC2)C2(CCN([S+](=O)([O-])c3cccc(C(F)(F)F)c3)CC2)N1c1cc(F)cc(F)c1,-
CC(=O)N1CCN(C(=O)c2cccnc2)C[C@H]1C(=O)N[C@@H](CC1CCCCC1)C(N)=O,-
Cc1cc2nc(N(Cc3cccnc3)C(=O)c3ccc(Cl)s3)sc2cc1C,-
O=C(C1CCC1)N1CCC2(CCN(Cc3ccccc3F)CC2)C(CO)C1 (stereo not drawn),-
Cc1cc(N2CCCCC2)nc2ccc(NC(=O)c3ccc(F)cc3)cc12,-
Cn1cccc1C(=O)N1CCn2c(nnc2[C@@H]2C[C@@H](O)CN2Cc2ccccc2)C1,-
COc1ccc(NC(=O)Cn2cccc2-c2nc(-c3ccc(F)cc3)no2)cc1,2.5µM
CNCc1ccncc1,-
O=C(NC[C@H]1O[C@@H](CO)[C@@H](O)[C@H]1N1CCN(c2ccccn2)CC1)Nc1ccc(F)cc1F,-
CCc1ccc(S(=O)(=O)c2cn(C)c3cc(OC)c(OC)cc3c2=O)cc1,-
Cc1noc([C@@H](C)NC(=O)c2ccc(Cl)cc2)c1C(=O)O,-
O=C(c1ccccc1)N1CC2(Cc3ccccc3NC2=O)C1,-
O=C(Nc1cccc(Cl)c1)C1=NO[C@@H]2CN(CCc3ccccc3)C[C@H]12,-
COc1cccc(CN2Cc3nc(-c4cnn(Cc5ccccc5)c4)ccc3OCC2=O)c1,-
Cc1cccc(NC(=O)Cn2nc3n(c2=O)CCCCC3)c1,-
O=C(N1CCCC1)N1CCn2c(nnc2-c2cncc(Br)c2)C1,-
SMILES,Pf Dd2 inh
Cc1ccccc1CC(=O)N1CCC2(CC1)N=C(c1cccc(Br)c1)NO2,-
COc1cccc(N2C(=O)NC(=NC3CCCC3)C23CCN(Cc2cccn2C)C3)c1 (stereo not drawn),10µM
Cc1nnc(N2CCC(C(=O)N3CCCCC3)CC2)c2nn(-c3ccc(Cl)cc3)c(C)c12,10µM
COc1ccc(NC(=O)CN2C(=O)NC(c3ccccc3Cl)C3=C2COC3=O)cc1 (stereo not drawn),-
COc1ccc(-c2noc(-c3cccn3CC(=O)NCCc3ccccc3)n2)cc1F,0.25µM
CNC(=O)[C@@H]1CN(C(=O)Cc2ccsc2)C[C@H]1c1n[nH]c(C)n1,-
COc1cc(CN2CCN(Cc3cccc(SC)c3)CC2CCO)cc(OC)c1 (stereo not drawn),-
COc1ccc(Cl)cc1C(=O)N1CC(=O)N(c2ccccc2C#N)CC1C (stereo not drawn),-
OCc1cc(CC2(NCc3ccc(CO)o3)COC2)no1,-
O=C(Nc1cc(F)ccc1F)C1CN(S(=O)(=O)c2cccnc2)CC12CCCCC2 (stereo not drawn),-
CC(=O)N1CCC(Cc2ccc(C(=O)N(C)C)cc2)CC1,-
Cc1noc(C)c1-c1cccc(CCOc2cnc3c(ccn3CC(=O)O)c2)c1,-
COCc1ccc2c(c1)c(OC(C)(C)C(=O)NC1CCC(O)CC1)nn2Cc1ccccc1 (stereo not drawn),-
CCc1nc2c(c(-c3ccc(Cl)cc3)n1)CN(C(=O)Nc1ccccc1)CC2,11µM
CCCN(CC1CCOC1)S(=O)(=O)c1cccc(Cl)c1 (stereo not drawn),-[5.79 µM]
CN1CCC(Cn2ccc3c(N4CCOCC4)nc(-c4ccc5cn[nH]c5c4)cc32)CC1,3.5µM
COCCNC(=O)C[C@@H]1C[C@H]2O[C@H](CNC3CCC3)[C@@H](O)[C@H]2O1,-
O=C1COc2ccc(Nc3ccccc3F)nc2CN1Cc1ccc(F)cc1,-
CC[C@H]1CN(S(=O)(=O)c2ccc(OC)cc2)CC[C@H]1CC(=O)N1CCC(C(=O)OC)CC1,-
O=C(c1ccccc1F)N1CCn2c(nn(-c3ccc([N+](=O)[O-])cc3)c2=O)C1,-
O=C1COc2ccc(-c3cn[nH]c3)nc2CN1Cc1ccc(C(F)(F)F)cc1,-
O=C(NCCN1CCOCC1)C1CN(S(=O)(=O)c2ccccc2)CC12CCCCC2 (stereo not drawn),4µM
COc1ccc(NC(=O)c2cc(S(=O)(=O)N3CCCC3)ccc2OC)cc1,-
